{"source": "PubChem BioAssay (Tox21)", "note": "“And” between values parts separate entries of the source, which are not always exact repeats. Identical values can stand only once. Inconclusive results are not listed. A call without a number means that no potency is given here. A number with no mark means an inactive call. The source made the active and inactive calls. The call rests on the fitted dose curve; in most records, active means well fitted cell-killing curve with a large enough effect in the repeat runs; inconclusive means weak or mixed curves, or effect the other way; inactive means no such curve, though single readings can be large or run the other way. Potency means the concentration at half of the fitted maximal effect.", "data": [{"assay": "qHTS assay to identify small molecule antagonists of the sonic hedgehog signaling (Shh) pathway - cell viability counter screen (AID 1259367); further: nearly all actives have a fitted effect of over 55% in size", "conditions": "NIH/3T3 Gli1-Luc viability, CellTiter-Fluor, 24 h; series mostly up to 92.4 µM", "text": "National Center for Advancing Translational Sciences [NCATS]\nNIH Chemical Genomics Center [NCGC]\nU.S. Environmental Protection Agency [EPA]\nNational Institutes of Environmental Health Sciences [NIEHS]\nNational Toxicology Program [NTP]\nU.S. Food and Drug Administration [FDA]\nThe sonic hedgehog (Shh) pathway is essential for normal embryonic development. Dysregulation of the Shh pathway can cause severe developmental defects in organs. Therefore chemicals that interfere with the pathway are potential developmental toxicants. A cell line designated 3T3Gli1-Luc (DMB/OARSA/CFSAN/FDA, Laurel, MD), a NIH/3T3 derived clone containing stably integrated Gli1-Luc reporter is used to detect chemical interference of the Shh pathway, by changes in the expression of the firefly Luc gene under the control of the Gli1 transcriptional response element. This cell line was used to screen Tox21 libraries for identifying and prioritizing the potential developmental toxicants that interfere Shh pathway. Conditioned medium-stimulated mode was used to screen for chemicals inhibiting Shh signaling. The cytotoxicity of the compounds was tested in parallel by measuring the cell viability using CellTiter-Fluor assay system (Promega, Madison, WI) in the same wells.\nTox21 Assay Protocol Summary:\n3T3 Gli1-Luc cells were dispensed at 2,000 per well in 5uL of culture medium into white solid bottom 1536-well plates (Greiner Bio-One, Monroe, NC) using a Multidrop Combi (Thermo Scientific, Waltham, MA) dispenser. The assay plates were incubated at 37 C and 5% CO2 for 4hr, and then 23nL of compounds dissolved in DMSO and positive control were transferred using a Pintool station (Wako, San Diego, CA). The compound transfer was followed by the addition of 1ul conditioned medium or assay buffer using two separate tips of Flying Reagent Dispenser (FRD, Aurora Discovery, San Diego, CA). The assay plates were incubated at 37C and 5% CO2 for 24hr. For viability read, after 23hr of compound treatment, 1uL of CellTiter-Fluor reagent (Promega Corporation, Madison, WI) was added to each well of the assay plates using Flying Reagent Dispenser (FRD, Aurora Discovery, San Diego, CA) and incubated the assay plates at 37C for 1hr. The fluorescence signal was quantified using a ViewLux plate reader (Perkin Elmer, Shelton, CT).", "values": [{"molecule": "CC(=O)NNc1ccccc1", "Potency": "inactive"}, {"molecule": "O=C(Cc1ccccc1)OCCc1ccccc1", "Potency": "inactive"}, {"molecule": "CCNC(=O)NC(=O)/C(C#N)=N/OC", "Potency": "inactive"}, {"molecule": "O=C(O)C(F)(F)C(F)(F)C(F)(F)C(F)(F)C(F)(F)F", "Potency": "inactive"}, {"molecule": "CCOc1cccc(C2(N3CCN(c4ccccc4)CC3)CCC(C)CC2)c1", "note": "(stereo not given)", "Potency": "inactive"}, {"molecule": "CC(C)(C#N)C(C)(C)C#N", "Potency": "inactive"}, {"molecule": "CN1CC[C@]23c4c5ccc(O)c4O[C@H]2[C@@H](O)CC[C@H]3[C@H]1C5", "Potency": "inactive"}, {"molecule": "CCOC(=O)C1OC1(C)c1ccccc1", "note": "(stereo not given)", "Potency": "inactive"}, {"molecule": "COc1cc(CC(C)N)c(OC)cc1Br", "note": "(stereo not given)", "Potency": "inactive"}, {"molecule": "CON(C)C(=O)Nc1ccc(Cl)cc1", "Potency": "inactive"}, {"molecule": "O=C(O)c1cc(I)cc(I)c1I", "Potency": "inactive"}, {"molecule": "CCCCCCCCCCCCN=C(N)N", "viability change, negative = cytotoxic": "1.35% [at 3.27 µM]"}, {"molecule": "CCCCNC(=O)OCC#CI", "Potency": "54.2 µM (active) and 61.1 µM (active)"}, {"molecule": "CCOP(=O)(SC(C)CC)N1CCSC1=O", "note": "(stereo not given)", "Potency": "inactive"}, {"molecule": "CC1(C)[C@H](C(=O)O[C@H](C#N)c2cccc(Oc3ccccc3)c2)[C@@H]1C=C(Br)Br", "Potency": "inactive"}, {"molecule": "O=P(OCC(Br)CBr)(OCC(Br)CBr)OCC(Br)CBr", "note": "(stereo not given)", "Potency": "55.2 µM (active)"}, {"molecule": "CCC(=O)O[C@@H]1C=C2CCC3C(CCC4(C)C3CC[C@@H]4OC(=O)CC)C2CC1", "note": "(stereo not given in full)", "Potency": "inactive"}, {"molecule": "COc1ccccc1N1CCNCC1", "Potency": "inactive"}, {"molecule": "CN(C)C(=O)Nc1cccc(OC(=O)NC(C)(C)C)c1", "Potency": "inactive"}, {"molecule": "O=C1CC[C@@]2(O)[C@H]3Cc4ccc(O)c5c4[C@@]2(CCN3CC2CC2)[C@H]1O5", "Potency": "inactive"}, {"molecule": "O=C(O)c1ccc(=O)[nH]c1", "Potency": "inactive"}, {"molecule": "O=C(O)C(F)(F)C(F)(F)C(F)(F)C(F)(F)C(F)(F)C(F)(F)C(F)(F)C(F)(F)F", "Potency": "inactive"}, {"molecule": "O=[N+]([O-])c1cc(Cl)c(Cl)cc1Cl", "Potency": "inactive"}, {"molecule": "C=CCSSCC=C", "Potency": "inactive"}, {"molecule": "CC(C)(C)OOC(C)(C)CCC(C)(C)OOC(C)(C)C", "Potency": "inactive"}, {"molecule": "CCC1CCC(=O)O1", "note": "(stereo not given)", "Potency": "inactive"}, {"molecule": "CCOP(=S)(S)OCC", "Potency": "inactive"}, {"molecule": "CC(C)(C)NCC(O)c1cc(Cl)c(N)c(C(F)(F)F)c1", "note": "(stereo not given)", "Potency": "9.44 µM (active)"}, {"molecule": "CC(Cl)C(=O)O", "note": "(stereo not given)", "Potency": "inactive"}, {"molecule": "Nc1ccccc1C(=O)OCC(O)CO", "note": "(stereo not given)", "Potency": "inactive"}, {"molecule": "CCCCCCCCCCCCCCCl", "Potency": "inactive"}, {"molecule": "C[N+]1(CCF)[C@@H]2CC[C@H]1CC(OC(=O)C(O)(c1ccccc1)c1ccccc1)C2", "note": "(stereo not given in full)", "Potency": "inactive"}, {"molecule": "FC(F)OC(F)(F)C(F)Cl", "note": "(stereo not given)", "Potency": "inactive"}, {"molecule": "CCCCCCCCn1sccc1=O", "Potency": "4.34 µM (active)"}, {"molecule": "CC(C)C1(C)N=C(c2ncccc2C(=O)O)NC1=O", "note": "(stereo not given)", "Potency": "inactive"}, {"molecule": "Cc1nc2ccccc2c(=O)n1-c1ccccc1Cl", "Potency": "2.38 µM (active)"}, {"molecule": "C=CCc1ccccc1O", "Potency": "inactive"}, {"molecule": "CCCN(CCOc1c(Cl)cc(Cl)cc1Cl)C(=O)n1ccnc1", "Potency": "inactive"}, {"molecule": "Cc1cccc(C)c1NC1=NCCCS1", "Potency": "inactive"}, {"molecule": "CN(C)N", "Potency": "inactive"}]}]}
